# Results published in article PMC4552634, “A New Set of Chemical Starting Points with Plasmodium falciparum Transmission-Blocking Potential for Antimalarial Drug Discovery” (PLoS ONE, 2015).
# Read-outs that look alike come from different tables or passages of the source. About 3,200 (25%) of roughly 13,000 compounds showed an effect of 50% or more. The list shows a part of the results.
# System: P. falciparum stage V gametocytes
# Design: BacTiter-Glo ATP luminescence viability of purified stage V gametocytes in 384-well plates, per cent inhibition versus DMSO
# Details: 48 h, 5 µM, inhibitor
SMILES,% Inhibition,% Inhibition (% Inhibition)
CN(C)[C@@H]1C(=O)C(C(N)=O)=C(O)[C@@]2(O)C(=O)C3=C(O)c4c(O)ccc(C#Cc5ccccn5)c4C[C@H]3C[C@@H]12 [TCMDC-138642],7.454%,
COc1ccc(-c2nonc2NC(=O)c2ccc(C(C)(C)C)cc2)cc1OC [TCMDC-125404],42%,
CO/C(=C\C=C\c1cc2cc(Cl)c(Cl)cc2[nH]1)C(=O)NCCCN1CCN(c2cccc(OCC(=O)Nc3cccc(C(=O)c4ccccc4)c3)c2)CC1 [TCMDC-139411],32.5%,
C=C[C@]1(C)C[C@@H](OC(=O)c2n[nH]c3ccccc3c2=O)[C@]2(C)[C@H](C)CC[C@]3(CCC(=O)[C@H]32)[C@@H](C)[C@@H]1O [TCMDC-141325],0.6377%,
CC(C)N1CCN(CCCNc2c3ccccc3nc3ccccc23)CC1 [TCMDC-137547],96.57%,
O=C(Nc1ccccc1)Nc1cccc(-c2cc(CNCCc3ccccc3)sc2-c2ccncc2)c1 [TCMDC-135632],-27.66%,
COC(=O)/C=C/c1ccc(CC(C)NCC(O)c2cccc(C(F)(F)F)c2)cc1 (stereo not shown) [TCMDC-131448],,-0.1444%
COc1ccccc1N1CCN(C(C(=O)NCc2ccc3c(c2)OCO3)c2ccc3c(c2)OCCCO3)CC1 (stereo not shown) [TCMDC-135675],-10.78%,
Cc1cccc2[nH]c(-c3cccc(-c4cccc(NC(=O)c5cccnc5Cl)c4)c3)nc12 [TCMDC-136839],42.83%,
Cc1ccc(NC(=O)Nc2ccccc2F)cc1-c1ccc(C(=O)Nc2ccncc2)cc1 [TCMDC-133706],-10.32%,
CN(C)c1ccc2c(c1)Sc1cc(N(C)C)ccc1N2C(=O)CCCC(=O)O [TCMDC-125778],104%,
CCCCCCN1CCN(Cc2cccc(NC(=O)c3ccc(Cl)c(Cl)c3)c2)CC1 [TCMDC-134617],-46.23%,
O=C(NC1CCN(CC2(c3ccccc3F)CCCC2)CC1)c1ccn[nH]1 [TCMDC-124837],65.27%,
Clc1ccc(OCc2ccccc2)c(-c2nc(-c3nc4ccc(Cl)cc4[nH]3)cs2)c1 [TCMDC-136728],-8.781%,
CS(=O)(=O)CCNCc1ccc(-c2cc3c(Nc4ccc(OCc5cccc(F)c5)c(Cl)c4)ncnc3s2)[nH]1 [TCMDC-135511],-19.72%,
CCCC(CCC)n1ccc2c3c(N)nc(N)nc3ccc21 [TCMDC-137949],60.59%,

SMILES,% Inhibition,% Inhibition (% Inhibition)
CO/C(=C\C=C\c1cc2cc(Cl)ccc2[nH]1)C(=O)NCCCN1CCN(c2cc(Cl)ccc2OC)CC1 [TCMDC-139242],50.82%,
CCOc1ccc(Cc2c(C)nc3nc(N)nc(N)c3c2C)cc1 [TCMDC-137655],8.912%,
CC(C)c1ccc(C=CC(=O)NC2CCC(CN3CCC(c4c[nH]c5ccccc45)CC3)CC2)cc1 (stereo not shown) [TCMDC-139936],103.3%,
O=C(Nc1cccc([N+](=O)[O-])c1)Nc1ccc(Cl)c(C(F)(F)F)c1 [TCMDC-123511],-89.27%,
CN(C)CCOc1cc(NC(=O)c2ccc(-c3ccc(Cl)cc3Cl)cc2)ccc1-c1ccccc1 [TCMDC-138835],-44.47%,
CN(C)c1ccc(CN2CCC(CNC(=O)c3cc(-c4cccc(F)c4)cs3)C2)cc1 (stereo not drawn) [TCMDC-134454],71.45%,
COc1cc(Cc2cnc(N)nc2N)cc(OCCCCCC(N)=O)c1OC [TCMDC-137361],38.24%,
CS(=O)(=O)c1ccc(CCNCc2ccc(-c3ccc(CN(C(=O)C4CC(=O)c5ccccc54)C4CCN(Cc5ccccc5)CC4)cc3)nc2)cc1 (stereo not drawn) [TCMDC-141605],41.88%,
O=C(NC1CCCCN(Cc2ccc3c(c2)OCCO3)C1)c1cc(-c2ccccc2F)cs1 (stereo not shown) [TCMDC-134517],-15.69%,
Cc1cc(N(C)C)nc(Nc2ccc(NC(=O)COc3ccccc3)cc2)n1 [TCMDC-124975],-15.54%,
Cc1cccc2[nH]c(-c3ccc(-c4ccc(NC(=O)Nc5ccc(F)c(F)c5F)cc4)cc3)nc12 [TCMDC-133232],3.128%,
CC(C)N1CCC(Oc2ccc(CN3CCN(C(c4ccccc4)c4ccc(Cl)cc4)CC3)cc2)CC1 (stereo not drawn) [TCMDC-132411],68.21%,
CCc1cc2c3c(N)nc(N)nc3ccc2n1C(C)(C)C [TCMDC-137306],29.54%,
Nc1cc(-c2ccc3c(N)nccc3c2)ccc1Cl [TCMDC-136895],-23.38%,
CC(C)[C@H](NC(=O)c1ccc(O)c(-c2ccc(Cl)c(Cl)c2)c1)C(=O)NCCN1CCOCC1 [TCMDC-140850],-3.222%,
